Sensor-assay potency score (higher = more potent) data for 20 sequences are collected here from the OligoGym collection.
Also: reference of the scale not given here.

The first assay deals with FYTTD1. The assay can be described thus: pooled miR-30 sensor sort-seq; sequence = guide strand. The settings on record: shRNA.
With TTAAAAATGAAGGTACAGCAGT, the sensor-assay potency score (higher = more potent) is -0.441. TAGCTGGCTAGGTCTCTTGAGA came in with a sensor-assay potency score (higher = more potent) of -1.72. Still for that read-out and setting: in the case of TTCTGTATTCAACTGGGCCTGC it was -0.211; in that of TAGTCTTGGAAAATTCTGCTTC, 0.266. As for TATTCTTGTCACTTAGAGGTGG, the sensor-assay potency score (higher = more potent) came to 0.0654. For the sequence TAGGTCTCTTGAGAACTGCTAC, the sensor-assay potency score (higher = more potent) was -0.309. In turn, TTGTATGTGAGAGTGGCTCTTT registered a sensor-assay potency score (higher = more potent) of -0.0403.

TTCTCTTTGCTACTACATCGTC showed a sensor-assay potency score (higher = more potent) of -0.513. For the sequence TGCTACTACATCGTCTAGCAGT, the sensor-assay potency score (higher = more potent) was -0.935. TACTACATCGTCTAGCAGTTGT displayed a sensor-assay potency score (higher = more potent) of 0.276. The same measure, in the same setting: in the case of TTATTTTTTCTGCTTAGCTGGC it was -0.29.

TTTAATTTATTTCCACTCCTGG: the sensor-assay potency score (higher = more potent) is -0.341.

For another assay, the target named is FZD1. The assay is described as above. The settings on record: shRNA.
In the case of TACAGCACGCTGAAGACGCCAA, the sensor-assay potency score (higher = more potent) was -0.38.

As for TTGAGGGTCTTGCCGGACCAGA, the sensor-assay potency score (higher = more potent) is -1.52. Still for that read-out and setting: in the case of ATGAAGACCGTGAAGTCCGGGC it was -0.0414. Still for that read-out and setting: in the case of TACTTAATCATGAAGACCGTGA it was -0.126; in that of TTCACTAGAGGGTAGAACTGGT, 0.461; in that of TTTCACTAGAGGGTAGAACTGG, -0.532. Still for that read-out and setting: to TAGAACTTCCTCCAGGAGTTGA belongs -0.794. Sequence TTTGCTGTTGGTGAGCCTCGTG displayed a sensor-assay potency score (higher = more potent) of -0.218.
